# From PMC11062922 (Nature Chemical Biology, 2023)
# Read-outs that look alike come from different tables or passages of the source.
# Legend:
# Design in all cases: species or system human, MV4-11 + K-562 + COLO205 + SK-N-BE2 + OVCAR-8
# GAK = settings: read-out: apparent Kd; compound concentrations: 100 nM and 1000 nM (sheet 'Samples'), CATDS: 0.59760522623710299; n = 1
# NQO1 = settings: read-out: apparent Kd; compound concentrations: 100 nM and 1000 nM (sheet 'Samples'), CATDS: 0.42980166948746801; n = 1
# FLT3 = settings: read-out: apparent Kd; compound concentrations:100 nM and 1000 nM (sheet 'Samples'); n = 1
# MYLK3 = settings: read-out: apparent Kd; compound concentrations:100 nM and 1000 nM (sheet 'Samples'); n = 1
# TNIK = settings: read-out: apparent Kd; compound concentrations:100 nM and 1000 nM (sheet 'Samples'); n = 1
# GSK3A = settings: read-out: apparent Kd, compound concentrations: 100 nM and 1000 nM (sheet 'Samples'), n = 1
# GSK3B = settings: read-out: apparent Kd, compound concentrations: 100 nM and 1000 nM (sheet 'Samples'), n = 1
# PRKCA = settings: read-out: apparent Kd; compound concentrations: 100 nM and 1000 nM (sheet 'Samples'), CATDS: 0.213712947404604; n = 1
# PRKCB = settings: read-out: apparent Kd; compound concentrations: 100 nM and 1000 nM (sheet 'Samples'), CATDS: 0.109320974178185; n = 1
# PRKCD = settings: read-out: apparent Kd, compound concentrations: 100 nM and 1000 nM (sheet 'Samples'), n = 1
# PRKCQ = settings: read-out: apparent Kd, compound concentrations: 100 nM and 1000 nM (sheet 'Samples'), n = 1
# RPS6KA6 = settings: read-out: apparent Kd; compound concentrations: 100 nM and 1000 nM (sheet 'Samples'), CATDS: 0.131410075991204; n = 1
# ICK = settings: read-out: apparent Kd, compound concentrations: 100 nM and 1000 nM (sheet 'Samples'), n = 1
# STRADA = settings: read-out: apparent Kd; compound concentrations: 100 nM and 1000 nM (sheet 'Samples'), CATDS: 0.19302175262426299; n = 1
smiles,measurement,setting,value
C#Cc1cccc(Nc2ncnc3ccc(OCCCCNCCS(C)(=O)=O)cc23)c1 [GW680191X],potency estimated from few doses,GAK,804 nM
same,potency estimated from few doses,NQO1,1580 nM
C/C(Nc1ccc(S(N)(=O)=O)cc1)=C1/C(=O)Nc2ccccc21 [GW335962X],potency estimated from few doses,FLT3,524 nM
same,potency estimated from few doses,MYLK3,629 nM
same,potency estimated from few doses,TNIK,2260 nM
Cn1cc(C2=C(c3cn(CCCCCN)c4ccccc34)C(=O)NC2=O)c2ccccc21 [RO0317843-000],potency estimated from few doses,GSK3A; CATDS: 0.120915323717963,500 nM
same,potency estimated from few doses,GSK3B; CATDS: 0.12552661641342699,455 nM
same,potency estimated from few doses,PRKCA,159 nM
same,potency estimated from few doses,PRKCB,666 nM
same,potency estimated from few doses,PRKCD; CATDS: 0.13254198888423899,398 nM
same,potency estimated from few doses,PRKCQ; CATDS: 0.26439518938370499,114 nM
same,potency estimated from few doses,RPS6KA6,407 nM
CCCn1cc(C2=C(c3cn(C)c4ccccc34)C(=O)NC2=O)c2ccccc21 [RO0318549-000],potency estimated from few doses,GSK3A; CATDS: 0.30461249661504503,823 nM
same,potency estimated from few doses,GSK3B; CATDS: 0.29770520720673899,857 nM
same,potency estimated from few doses,ICK; CATDS: 0.23938622627213799,1320 nM
same,potency estimated from few doses,STRADA,2260 nM
Cn1cc(C2=C(c3cn(CCO)c4ccccc34)C(=O)NC2=O)c2ccccc21 [RO0318036-000],potency estimated from few doses,GSK3A; CATDS: 0.34431860248680501,263 nM
same,potency estimated from few doses,GSK3B; CATDS: 0.35306232464093901,252 nM
same,potency estimated from few doses,ICK; CATDS: 0.173475626531951,1120 nM
same,potency estimated from few doses,PRKCD; CATDS: 0.14509929843566999,1970 nM
same,potency estimated from few doses,PRKCQ; CATDS: 0.15135413462946001,1700 nM
Cn1cc(C2=C(c3cn(C)c4cc(C(=O)O)ccc34)C(=O)NC2=O)c2ccccc21 [RO0319318-000],potency estimated from few doses,GSK3A; CATDS: 0.46645523537497902,612 nM
same,potency estimated from few doses,GSK3B; CATDS: 0.53874330478413901,458 nM
COc1cccc2c1c(C1=C(c3cn(C)c4ccccc34)C(=O)NC1=O)cn2C [RO0317494-000],potency estimated from few doses,GSK3A; CATDS: 0.489076637072761,149 nM
same,potency estimated from few doses,GSK3B; CATDS: 0.37680240996491099,241 nM
same,potency estimated from few doses,ICK; CATDS: 0.23248137577465,912 nM
Cn1cc(C2=C(c3cccc(OC[C@H](O)CO)c3)C(=O)NC2=O)c2ccccc21 [RO3206173-000],potency estimated from few doses,GSK3A; CATDS: 0.54568324377959498,6.06 nM
same,potency estimated from few doses,GSK3B; CATDS: 0.46137484559858299,8.49 nM
O=C(Nc1n[nH]c2nc(-c3ccco3)ccc12)C1CC1 [SB-743899],potency estimated from few doses,GSK3A; CATDS: 0.54830406508791196,1390 nM
same,potency estimated from few doses,PRKCD; CATDS: 0.45951776162212499,1990 nM
Cn1cc(C2=C(c3cccc(OCC(O)CO)c3)C(=O)NC2=O)c2ccccc21 (centres unmarked) [RO5198354-000],potency estimated from few doses,GSK3A; CATDS: 0.57799072500507098,370 nM
same,potency estimated from few doses,GSK3B; CATDS: 0.44055416886874998,644 nM
